Screens deposited in PubChem BioAssay by Paczesny and Yang Labs, IUPUI and University of Michigan.
Shown is part of a subset that was picked to be rich in hits.
ST2 inh: blocks human ST2 binding to IL-33 | 78,000 compounds, 2.3% hits | Q01638 | AlphaLISA ST2-Fc/biotin-IL-33 interaction, 1 h | AID 1259354 | inhibition, % for hits at 17 µM; in the data active = inhibition above about 30%
* hit, by the source's call; i = inactive.

SMILES | ST2 inh
COc1ccc(CN2CCN(Cc3ccccc3)CC2)c(C)c1C | 34%*
CC(Nc1ccc([N+](=O)[O-])c2cccnc12)c1ccc(Br)cc1 (stereo unspecified) | 40%*
CCCNC(=O)CN1CCCN(Cc2ccccc2)S1(=O)=O | i
COc1ccc(CN2CCN(c3ccccc3)CC2)cc1O | i
COC(=O)c1cccc(NC(=S)NC[C@H]2C[C@@H]3CCN2C[C@@H]3c2cc(-c3cccs3)nn2C)c1 | i
O=[N+]([O-])c1ccc(NCc2ccccc2)c2ncccc12 | 51%*
COCC(=O)NC[C@H]1C[C@@H]2CCN1C[C@@H]2CN1CCC(Cc2ccccc2)CC1 | i
C#CCOc1c(I)cc(/C=C/[N+](=O)[O-])cc1OC | i
C[Se]C[C@H](N)C(=O)O | i
O=c1c2ccccc2nc(-c2ccccc2)n1-c1ccccc1 | i
Cc1c(C(=O)N2CCC3(CC2)OCCO3)oc2ccc(S(=O)(=O)N3CC(C)CC(C)C3)cc12 (stereo unspecified) | i
CC(C)[C@@H](C)/C=C/[C@@H](C)[C@H]1CC[C@@H]2[C@]1(C)CCC1[C@]23C=C[C@]2(C[C@@H](O)CC[C@]12C)OO3 (stereo partly specified) | i
COc1ccc(C(c2c(O)c3ccccc3oc2=O)c2c(C)n(C)n(-c3ccccc3)c2=O)cc1 (stereo unspecified) | i
CN1C(=O)C(=Cc2cccn2-c2cccc([N+](=O)[O-])c2)C(=O)N(C)C1=O | i
Cc1ccccc1N1CCN(Cc2ccc(O)cc2)CC1 | i
CCOc1ccccc1CN1CCN(CC)CC1 | i
N#CC1=C(N)Oc2n[nH]c(-c3ccc(F)cc3)c2C1c1ccc(F)cc1 (stereo unspecified) | 32%*
C=C[C@H]1CN2CC[C@H]1C[C@@H]2CNC(=S)NC1CCCCC1 | i
O=c1c2ccccc2nc(/C=C/c2ccccc2)n1-c1ccccc1F | i
CCOC(=O)c1nc2ccccc2c(=O)n1-c1cc(Cl)c(OC)cc1OC | i
COCCNC(=O)[C@H]1CN2CC[C@H]1C[C@@H]2Cn1cc(C(C)(C)O)nn1 | i
COc1ccc(C(=O)N2C[C@@H]3C[C@H](C2)c2c(-c4cccc(C#N)c4)ccc(=O)n2C3)cc1 | i
